Source: PubChem
KB-3-1 tox – KB-3-1 parental cell cytotoxicity. AID 1347075. actives 1.4% (n = 400,000). KB-3-1 viability, CellTiter-Glo ATP luminescence, 72 h. Potency, µM (top dose mostly 46.1 µM), hits mostly cytotoxic; also: % is scaled to controls: 0 for no effect and ±100 for the full control effect; nearly all actives have a fitted effect of over 60% in size
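Luminescent ATP read-out (CellTiter-Glo) measures survival of drug-naive KB-3-1 cells after 72 h compound exposure at 37 °C. Titration series was screened from lowest to highest concentration, with DMSO vehicle plates as background controls.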
HT1080 IDH1KD tx – toxicity to HT-1080 IDH1 knockdown cells (counter line). HT-1080 IDH1 knockdown viability, ATP luminescence, 48 h. actives 2% (n = 360,000). Potency, µM (highest dose often 46.1 µM), for the others: at the top dose activity, negative = toxicity, usual class: cytotoxic. AID 686971;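 also: 0% = DMSO wells and -100% = cell-free medium wells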
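Using the IDH1-knockdown HT-1080 line run in the same batch and compound series as the NT line, viability after 48 h at 37 °C was determined by CellTiter-Glo luminescence and expressed as % activity.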
HepG2 tox – counter-screen for TGF-b inhibitors: cytotoxicity in HepG2 cells | HepG2 CAGA-GFP viability, ATP luminescence, 18 h | Potency, µM (highest dose often 46.1 µM), inactives show at the top dose activity change, negative = cytotoxicity, usual class: cytotoxic | actives 0.76% (n = 410,000) | AID 588856
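CellTiter-Glo luminescence gave cytotoxicity after 18 hours at 37 degrees C. The cells were HepG2 CAGA-GFP in 1% FBS DMEM, stimulated with 500 pg/mL TGF-beta after compound addition. %Activity was normalised to no-cell wells (complete cell-killing) and DMSO (no toxicity), and curves were fitted and classified.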
HT1080NT lethal – kills 2HG-producing HT-1080-NT fibrosarcoma cells; actives 1.6% (n = 360,000); HT-1080-NT fibrosarcoma viability, CellTiter-Glo ATP luminescence, 48 h; Potency, µM (highest dose often 46.1 µM), for inactives: at the top dose activity, negative = less viability, usual class: cytotoxic; AID 686970;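 also: NT is the 2HG producing partner of a matched IDH1 knockdown line; 0% = DMSO-treated cells and -100% = media-only wells without cells; nearly all actives have a fitted effect of over 55% in size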
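Toxicity toward the 2HG-producing NT line was scored as %Activity, normalised to DMSO and no-cell wells, from CellTiter-Glo luminescence after 48 hours' treatment.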
TGFb inhibitor – blocks TGF-b signaling; HepG2 CAGA-GFP TGF-b/SMAD3 reporter, GFP fluorescence, 18 h; TGF-beta stimulated, 500 pg/mL final; Potency, µM (titrated, usually from 46.1 µM), inactives show top-dose activity, negative = inhibition, usual class: inhibitors; actives 1.2% (n = 410,000); also: % is scaled to controls: 0 for no effect and ±100 for the full control effect; nearly all actives have a fitted effect of over 65% in size
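HEPG2 CAGA-GFP reporter cells (1000/well, DMEM with 1% FBS) received compounds, then recombinant TGF-beta at 500 pg/mL final for 18 hours at 37 degrees C. Per-cell GFP summed per well was normalised to unstimulated and stimulated DMSO controls before curve fitting.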
KB-V1 cytotox – KB-V1 MDR subline cytotoxicity. KB-V1 MDR cells viability, CellTiter-Glo, 72 h. Potency, µM (titrated, usually from 46.1 µM), usual class: cytotoxic. actives 3.4% (n = 400,000); also: % is scaled to controls: 0 for no effect and ±100 for the full control effect; nearly all actives have a fitted effect of over 60% in size
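qHTS viability screen in drug-selected KB-V1 MDR cells: 72 h compound treatment at 37 degrees C, ATP luminescence end point.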
* hit, by the source's call; i = inactive; u = inconclusive; x = no result shown; [ ] = another dose, or the depositor's remark. Hits are enriched below; roughly 6.6% of the tested compounds scored in any of these assays. Calls follow the shape of the dose curve; as a rule, active = well fitted curve in the direction sought with a large enough effect; inconclusive = small, poorly fitted or top-dose-only effect, or another doubt; inactive = no such curve, though single readings can be large; an effect the other way counts as inactive or inconclusive. Potency is read from the fitted curve at half-maximal effect.

SMILES | KB-3-1 tox | HT1080 IDH1KD tx | HepG2 tox | HT1080NT lethal | TGFb inhibitor | KB-V1 cytotox
CC(=O)c1ccc(N2CCN(c3ncnc4c3nc3n4CCCC3)CC2)cc1 | x | x | -26% | x | u | x
COc1cc(CNC2CCCC2)c(Br)cc1OC1CCCC1 | i | -29% | -10% | u | 8% | u
CCCN1C(=O)C(=O)N(CC(=O)c2cc(C)n(C3CC3)c2C)C1=O | u | 1% | -6% | -1% | 0% | 21µM*
Cc1ccc(NC(=O)COc2ccc(N(C)C(=O)C(C)(C)C)cc2)cc1S(=O)(=O)N1CCCCC1 | 16µM* | -14% | -32% | -18% | u | 18µM*
Brc1ccc(-c2nnc3c4ccccc4nc(N4CCOCC4)n23)cc1 | i | 11% | 8% | u | 6% | 2.6µM*
Cc1cc(=O)[nH]c(SCC(=O)C23CC4CC(CC(C4)C2)C3)c1C#N | u | u | -34% | u | u | 6.5µM*
Cc1c(Cl)cccc1-n1ncc(C(=O)N2CCC(C)CC2)c1C1CCN(C(=O)OC(C)(C)C)CC1 | i | x | -30% | x | -7% | i
CN(C)CCN(C(=O)c1ccc2c(c1)OCCO2)c1nc2ccc(Cl)cc2s1 | i | u | -5% | -4% | 4% | i
O=c1c2sc3nc(N4CCOCC4)c4c(c3c2ncn1CCc1ccccc1)CCCC4 | i | 8% | 0% | -1% | 5% | 2.3µM*
COc1cccc(CNc2nc(NCc3ccccc3)nc3ccsc23)c1 | u | u | -48% | 21µM* | u | 9.2µM*
Cn1cc(S(=O)(=O)N2CCCCCC2)cc1C(=O)N1CCN(c2cccc(C(F)(F)F)c2)CC1 | u | x | -4% | x | u | 21µM*
CCOc1ccc(C(=O)NC(=S)Nc2cccc(S(=O)(=O)NC3=NCCC3)c2)cc1 | 2.3µM* | 1µM* | 9% | 0.46µM* | -27% | 7.3µM*
C[C@H]1CN([C@@H](C)CO)C(=O)c2cc(Br)cnc2O[C@@H]1CN(C)S(C)(=O)=O | i | 4% | -2% | 16% | 15% | i
Cc1ccc(Cc2c(C)c(C#N)c3[nH]c4ccccc4n3c2=O)cc1 | u | -20% | -25% | -17% | u | i
COc1cccc(OC)c1C(=O)Nc1cc(C)nn1-c1nc2ccccc2[nH]1 | 15µM* | 0% | -18% | 6% | 0% | 3.3µM*
COc1cc2c(cc1OC)C(C)N(Cc1ccc3c(c1)OCO3)CC2 (stereo not given) | u | -24% | -24% | -19% | -7% | u
O=C(NCCN1C(=O)S/C(=C\c2cccc(Cl)c2Cl)C1=O)C1=COCCO1 | 21µM* | u | -21% | u | 5% | 15µM*
COc1cccc(CNCCSc2nnnn2C)c1OCc1ccccc1F | i | x | -28% | x | u | i
Cc1ccc(C)c(NC(=O)CN2C(=O)C3(SCC(=O)N3c3ccc(C)c(C)c3)c3ccccc32)c1 (stereo not given) | u | x | -3% | x | -1% | i
c1ccc(COc2ccc(-c3cc4nc(NCCOc5ccccc5)ccn4n3)cc2)cc1 | i | -21% | -48% | -25% | 0% | i
CC(=O)Nc1ccc(S(=O)(=O)N(C)C2CCN(C)CC2)cc1 | i | 4% | -13% | 26% | -2% | i
Cc1nn(Cc2ccc(Cl)c(Cl)c2)c(C)c1NC(=O)c1cc(-c2ccco2)on1 | u | u | -23% | -18% | -6% | 5.2µM*
CN(C)C(CNC(=O)c1cc(S(=O)(=O)N(C)c2ccc(F)cc2)ccc1Cl)c1cccs1 (stereo not given) | u | -7% | 2% | -5% | -10% | 4.1µM*
Fc1ccc(NC(=S)N2CCCN(c3ccc(C(F)(F)F)cn3)CC2)c(F)c1 | i | u | -40% | 23µM* | u | u
O=C(CC1C(=O)NCCN1C(=O)Nc1ccccc1)Nc1cc(Cl)cc(Cl)c1 (stereo not given) | i | 26µM* | -46% | 16µM* | u | i
SMILES | KB-3-1 tox | HT1080 IDH1KD tx | HepG2 tox | HT1080NT lethal | TGFb inhibitor | KB-V1 cytotox
Cc1oc(-c2ccc(-c3ccccc3)cc2)nc1CN1CCN(CC(=O)N(C)C)CC1 | i | 2% | 15% | 3% | 6% | i
CC#CC[N+](C)(C)CCCCCCCC | 18µM* | -10% | 2% | -2% | 16% | i
COc1ccccc1N(C)C | i | x | -32% | x | 4% | i
COc1ccccc1CNc1nc(NC(C)C)nc2ccsc12 | u | u | -11% | u | u | 10µM*
CCCc1cc(-c2nc(-c3ccc(Cl)cc3)cs2)ccn1 | i | 0% | -59% | -12% | -29% | 16µM*
CCOC(=O)c1c(-c2ccc(F)cc2)csc1NC(=O)CCN1CCOCC1 | i | 1% | 1% | 2% | -2% | 15µM*
CCN(CC)c1nc(Nc2ccccc2)nc(Oc2ccc(=O)n(C)n2)n1 | u | -6% | 0% | 2% | 4% | 6.5µM*
C[C@H](CO)N1C[C@H](C)[C@@H](CN(C)C(=O)Nc2ccccc2)Oc2cc(Br)ccc2S1(=O)=O | i | -9% | -14% | -9% | 15% | i
COC(=O)Cc1c[nH]c2cccc(OCC(O)CN(Cc3ccc([N+](=O)[O-])cc3)C(C)(C)C)c12 (stereo not given) | i | -13% | -39% | 1% | -18% | 5.8µM*
O=C(NCc1ccccc1Br)c1ccc(-n2cnc3cccnc32)cc1 | i | x | -23% | x | 0% | i
O=[N+]([O-])c1ccc(NN=Cc2ccc(O)cc2O)nc1 | u | 3.3µM* | -13% | u | 2% | u
O=C(CSc1nc2c(c(=O)[nH]1)CN(Cc1ccc3c(c1)OCO3)CC2)Nc1ccc(F)c(F)c1 | i | x | -23% | x | -8% | i
COc1ccccc1NC(=O)CC(=O)CSc1nnc(-c2ccc(C)cc2)n1-c1ccccc1 | i | 1% | 6% | 6% | -7% | 13µM*
COc1cccc(C(=O)Nc2cccc(C(=O)N3CCOCC3)c2)c1 | i | -3% | -9% | -3% | 16% | i
Cc1cc(S(=O)(=O)N2CCN(Cc3noc(CCC(=O)N4CCCCC4)n3)CC2)ccc1F | i | x | -4% | x | -3% | i
C=CCN1c2ccccc2[C@]23C[C@@H](C(=O)OC)N(C(=O)c4ccc(Br)cc4)C2=NC(C(=O)OC)=C(C(=O)OC)[C@H]13 | u | u | -29% | 18µM* | 20µM* | i
Cc1ccc(NC(=O)C(C)c2cccc(C(=O)c3ccccc3)c2)cc1O (stereo not given) | u | -28% | 9% | -22% | -7% | 6.5µM*
Cc1cnc(NC(=O)CSc2ncc(-c3ccccc3)n2Cc2ccco2)s1 | i | u | -27% | u | u | 21µM*
